Some test systems named below: HCT-15 colon; HT29 colon; SNB-75 CNS; SNB-19 CNS; U251 CNS; PC-3 prostate; SK-MEL-5 melanoma; UACC-62 melanoma; LOX IMVI melanoma; SK-MEL-28 melanoma.
Assay in all cases: NCI-60 one-dose screen, 48 h (100 = growth as untreated, 0 = no growth, -100 = all killed)
Holding throughout (settings): 10 µM unless noted

Molecules are shown by their SMILES. The panel holds about 83,000 compounds, 20% with a hit somewhere; the sample as a whole holds those more often.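 Plates (96-well) were seeded with cells, treated with compound at one concentration, and incubated for 48 hours before percent growth was determined.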 Unmarked numbers belong to inactive results. The source made the active and inactive calls. The calls were made as follows: active = growth percent below 10; inactive = the rest.

Consider `CCCCCCCCCCCCCCCCCCOc1ccccc1CC(=O)NCC[N+]1(C)CCOCC1`, for which the growth was 91.1% with HCT-15 colon; 29.8% in the test with HT29 colon; 46.9% in the test with SNB-75 CNS; 25.9% with SNB-19 CNS; 10.1% with U251 CNS; -46.4% (active) with PC-3 prostate. Also, the growth is 75% in the test on SK-MEL-5 melanoma, 56.3% with UACC-62 melanoma, 55.5% in the test on LOX IMVI melanoma and 74.7% in the test with SK-MEL-28 melanoma.

On to `CN1CCN(CCCOC(=O)c2c3c(n4ccccc24)C(=O)c2ncccc2C3=O)CC1`, for which the growth in the test on HCT-15 colon was -39.1% (active); in the test on HT29 colon it was -32.3% (active); in the test with SNB-75 CNS it was -88.7% (active); in the test with SNB-19 CNS, 1.8% (active); in the test on U251 CNS, -31.7% (active); in the test on PC-3 prostate it was 17.6%. Also, the growth in the test with SK-MEL-5 melanoma is -98% (active); in the test with UACC-62 melanoma, -48.8% (active); in the test with LOX IMVI melanoma, -60.9% (active); with SK-MEL-28 melanoma, 12.5%.

For `COc1ccc2[nH]cc(-c3nc(-c4cn(C)c5ccncc45)cs3)c2c1`, the growth in the test on HCT-15 colon is -47.7% (active); in the test on HT29 colon it was -33.6% (active); in the test with SNB-75 CNS it was 110%; in the test with SNB-19 CNS, 14.6%; with U251 CNS it was -71.5% (active); in the test with PC-3 prostate, 48.5%. Besides, the growth in the test with SK-MEL-5 melanoma is 50.2%; in the test on UACC-62 melanoma, 101%; in the test with LOX IMVI melanoma, -88.3% (active); in the test on SK-MEL-28 melanoma, 91.4%.

Consider `N#Cc1c(-c2ccccc2)c(C#N)c2c(C#N)c(N)nn2c1N`, for which the growth in the test with HCT-15 colon is 24.3%; in the test on HT29 colon, 8.55% (active); with SNB-75 CNS, 52.1%; in the test on SNB-19 CNS, 38.1%; in the test with U251 CNS it was 20.3%; with PC-3 prostate, 50.5%. The growth in the test with SK-MEL-5 melanoma is 24.7%; in the test with UACC-62 melanoma, 19.6%; in the test on LOX IMVI melanoma, 35.6%; with SK-MEL-28 melanoma, 56.8%.

For the compound `CCCCCCC(=O)Nc1ncc(Cc2ccc(C)cc2)s1`, the growth in the test on HCT-15 colon is 35.5%; with HT29 colon it was 15.4%; in the test with SNB-75 CNS, -0.16% (active); in the test on SNB-19 CNS, 44.2%; in the test on U251 CNS, 39%; in the test with PC-3 prostate, 41.7%. In addition, the growth with SK-MEL-5 melanoma is 36.9%; in the test with UACC-62 melanoma, 31.1%; in the test on LOX IMVI melanoma, 44.1%; in the test with SK-MEL-28 melanoma, 66.5%.

Turning to `Cc1ccc(C)c(-n2c(-c3ccc(Br)cc3)csc2=NC(=O)c2ccccc2F)c1`, the growth in the test on HCT-15 colon is 57.9%; in the test with HT29 colon, 55.5%; in the test with SNB-75 CNS it was 84.6%; in the test on SNB-19 CNS, 93.7%; in the test with U251 CNS it was 46.4%; with PC-3 prostate it was 22.7%. Also, the growth in the test on SK-MEL-5 melanoma was 46.9%; in the test on UACC-62 melanoma, 60.7%; with LOX IMVI melanoma, 76.9%; in the test on SK-MEL-28 melanoma it was 96.6%.

Take `COc1cccc(C(=O)OCC(O)C(=O)NC23CC4CC(CC(C4)C2)C3)c1` (stereo not given): the growth in the test with HCT-15 colon was 96.9%; in the test on HT29 colon, 101%; in the test on SNB-75 CNS, 95.2%; with SNB-19 CNS, 97.2%; in the test with U251 CNS it was 94.1%; with PC-3 prostate, 93.3%. Also, the growth with SK-MEL-5 melanoma was 99.2%; with UACC-62 melanoma, 93.4%; in the test with LOX IMVI melanoma it was 95.4%; in the test on SK-MEL-28 melanoma, 104%.

For the compound `N#Cc1nc2c(S(=O)(=O)c3ccccc3)c(N)n(Cc3cccnc3)c2nc1C#N`, the growth with HCT-15 colon was 101%; with HT29 colon, 104%; in the test with SNB-75 CNS it was 57.4%; in the test on SNB-19 CNS it was 75.9%; in the test with U251 CNS, 75.5%; in the test with PC-3 prostate, 67%. Further, the growth in the test on SK-MEL-5 melanoma was 93.6%; with UACC-62 melanoma, 85.6%; with LOX IMVI melanoma, 88.3%; in the test with SK-MEL-28 melanoma it was 89.3%.

On to `Cc1cccc(-n2c(C)nc3ccc(N4CCCNC4=O)cc3c2=O)c1`, for which the growth was 113% with HCT-15 colon; 106% with HT29 colon; 103% in the test with SNB-75 CNS; 98.2% in the test with SNB-19 CNS; 93.4% in the test on U251 CNS; 100% in the test on PC-3 prostate. Further, the growth is 102% with SK-MEL-5 melanoma, 97.3% with UACC-62 melanoma, 97.7% in the test on LOX IMVI melanoma and 112% with SK-MEL-28 melanoma.

Regarding `CN(C)c1ccc(/C=C2/C=C(c3ccccc3)OC2=O)cc1`, the growth is 91.7% in the test with HCT-15 colon; 94.7% in the test with HT29 colon; 102% in the test on SNB-75 CNS; 107% in the test on SNB-19 CNS; 108% in the test with U251 CNS; 96.9% in the test on PC-3 prostate. Moreover, the growth in the test on SK-MEL-5 melanoma was 87%; in the test with UACC-62 melanoma, 92.6%; in the test on LOX IMVI melanoma, 98.8%; in the test with SK-MEL-28 melanoma, 105%.

`O=C1/C(=C/c2ccccc2[N+](=O)[O-])COc2ccc(O)cc21`: the growth is -8.7% (active) in the test with HCT-15 colon; -20.8% (active) with HT29 colon; 43.2% with SNB-75 CNS; 62.7% in the test with SNB-19 CNS; 7.41% (active) in the test on U251 CNS; 4.19% (active) in the test with PC-3 prostate. The growth with SK-MEL-5 melanoma was 59.1%; with UACC-62 melanoma, 2.16% (active); in the test on LOX IMVI melanoma it was -66.1% (active); with SK-MEL-28 melanoma, -5.79% (active).

For the compound `O=C(CCCCl)NNc1nccc(Nc2ccc(S(=O)(=O)Nc3ccncc3)cc2)n1`, the growth in the test with HCT-15 colon is 103%; with HT29 colon it was 102%; with SNB-75 CNS it was 93.2%; in the test on SNB-19 CNS it was 106%; in the test with U251 CNS it was 103%; with PC-3 prostate it was 93%. Besides, the growth in the test with SK-MEL-5 melanoma was 105%; in the test on UACC-62 melanoma, 102%; with LOX IMVI melanoma, 98%; in the test on SK-MEL-28 melanoma, 107%.

For `COc1cc(OC)cc(C2C(C#N)=C(N)Oc3c2ccc2ccc(O)cc32)c1` (stereo not given), the growth in the test with HCT-15 colon was 4.56% (active); in the test with HT29 colon, 7.81% (active); in the test with SNB-75 CNS, 72%; in the test on SNB-19 CNS, 26.9%; with U251 CNS, 12.8%; with PC-3 prostate, 17.6%. Further, the growth is -45.6% (active) in the test with SK-MEL-5 melanoma, 28.9% in the test with UACC-62 melanoma, 0.698% (active) with LOX IMVI melanoma and 48.6% in the test on SK-MEL-28 melanoma.

Values taken from PubChem BioAssay (NCI).
